IL1B secr inh – qHTS for Inhibitors of Inflammasome Signaling: IL-1-beta AlphaLISA Primary Screen. AID 743279, 2014. THP-1 LPS/ATP IL-1B secretion, AlphaLISA, 16 h; stronger effect = lower value. 360,000 tested, 4.7% active. activity change, % at 57.5 µM; in the data active means activity change below about -50%; inconclusive means mostly about -30% to -49%; further: on the % scale 0 is the no-effect control and ±100 the full control effect
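Secreted IL-1B measured by AlphaLISA bead assay after 16 h compound exposure of THP-1 cells; compounds (final up to 57.5 uM) added 1 h before LPS (250 ng/mL) and ATP (1.25 mM) stimulation; lower signal means less secretion.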
USP2a inh – qHTS Assay for Inhibitors of Ubiquitin-specific Protease USP2a Using CHOP2 as the Reporter | Ubiquitin carboxyl-terminal hydrolase 2 (Homo sapiens), O75604 | USP2 core, Ub-CHOP2 coupled fluorogenic reporter, 485/531 | Potency, µM (titrated, usually from 38.3 µM), for inactives: at the highest dose activity change, negative = inhibition, most hits filed as inhibitors | 330,000 tested, 0.01% active;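 further: potency means the concentration at half of the fitted maximal effect; plate controls were DMSO wells for no effect and full inhibition by NEM control for full effect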
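Deubiquitinase activity read as fluorescence (485/531 nm) after Ub-CHOP2 cleavage activates the enterokinase reporter on its substrate; USP2 core 10nM, Ub-CHOP2 and substrate 25nM each, 30min compound preincubation then 60min RT; data normalized to NEM, curves fitted.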
ATXN2 expr inh – Primary qHTS for Inhibitors of ATXN expression | AID 1745845, 2022 | Potency, µM (titrated, usually from 57 µM), inactives show at the top dose activity change, negative = inhibition, usual class: inhibitors | 360,000 tested, 0.72% active | HEK-293 ATXN2-luciferase reporter, luminescence, 24 h; further: potency means the concentration at half of the fitted maximal effect; on the % scale 0 is the no-effect control and ±100 the full control effect; nearly all actives have a fitted effect of over 55% in size
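ATXN2-luciferase reporter cells (luciferase flanked by upstream and downstream ATXN2 gene portions) were treated 24 h at 37 °C with compounds at up to 57 uM. SteadyGlo luminescence gave expression; GF-AFC fluorescence gave viability.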
USP1-UAF1 inh – Inhibitors of USP1/UAF1: Primary Screen. recombinant USP1/UAF1, Ub-Rhodamine cleavage fluorescence. Ubiquitin carboxyl-terminal hydrolase 1 (Homo sapiens), O94782. Potency, µM (titrated, usually from 57.1 µM), inactives show top-dose activity change, negative = inhibition, hits mostly inhibitors. 390,000 tested, 0.23% active; further: potency means the concentration at half of the fitted maximal effect; on the % scale 0 is the no-effect control and ±100 the full control effect; nearly all actives have a fitted effect of over 60% in size
Target sequence (O94782 whole entry, looked up): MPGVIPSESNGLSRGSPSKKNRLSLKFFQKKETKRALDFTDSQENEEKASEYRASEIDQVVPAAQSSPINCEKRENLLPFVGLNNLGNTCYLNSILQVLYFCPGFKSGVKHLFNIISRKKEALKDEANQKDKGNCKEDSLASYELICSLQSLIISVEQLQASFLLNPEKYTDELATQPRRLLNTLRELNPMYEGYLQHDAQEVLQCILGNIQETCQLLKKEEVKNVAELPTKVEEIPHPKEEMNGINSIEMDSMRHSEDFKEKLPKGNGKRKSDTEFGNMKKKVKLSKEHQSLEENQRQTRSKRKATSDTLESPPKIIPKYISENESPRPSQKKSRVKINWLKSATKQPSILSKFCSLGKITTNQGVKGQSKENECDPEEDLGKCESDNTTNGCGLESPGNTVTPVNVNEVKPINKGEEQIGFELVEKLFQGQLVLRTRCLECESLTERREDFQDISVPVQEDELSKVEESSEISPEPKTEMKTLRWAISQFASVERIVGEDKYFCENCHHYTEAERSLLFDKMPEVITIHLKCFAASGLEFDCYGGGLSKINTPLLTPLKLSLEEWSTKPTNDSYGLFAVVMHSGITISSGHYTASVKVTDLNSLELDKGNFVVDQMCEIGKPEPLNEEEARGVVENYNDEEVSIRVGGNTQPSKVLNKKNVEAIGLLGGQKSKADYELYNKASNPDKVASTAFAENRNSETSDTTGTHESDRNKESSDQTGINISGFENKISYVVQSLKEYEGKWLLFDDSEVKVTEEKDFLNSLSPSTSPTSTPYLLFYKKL
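USP1/UAF1 complex (1 nM) preincubated 15 min at room temperature with compound, then Ub-Rho substrate (150 nM final) added. Kinetic fluorescence at 480/540 nm over 6 reads at 60 s intervals; 50 mM HEPES pH 7.8, 0.5 mM EDTA, 0.1 mg/ml BSA, 1 mM TCEP, 0.01% Tween-20.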
S2 tox – Viability Counterscreen for Primary qHTS for Inhibitors of ATXN expression | S2 cells (HEK-293 line with an ATXN2-luciferase reporter) viability, CellTiter-Fluor protease fluorescence, 24 h | Potency, µM (doses to about 56.7 µM), most hits filed as cytotoxic | 400,000 tested, 0.49% active | AID 651635, 2014; further: potency means the concentration at half of the fitted maximal effect; nearly all actives have a fitted effect of over 40% in size
The depositor's hits bear a star; i = inactive; ? = inconclusive; . = no result given. A selection: hits, their analogues and other compounds. The true share with any hit is near 4.8%. Unless noted, the call rests on the fitted dose curve; in most records, active means well fitted curve in the direction sought with a large enough effect; inconclusive means small, poorly fitted or top-dose-only effect, or another doubt; inactive means no such curve, though single readings can be large; an effect the other way counts as inactive or inconclusive.

SMILES	IL1B secr inh	USP2a inh	ATXN2 expr inh	USP1-UAF1 inh	S2 tox
O=C(COc1cccc(F)c1)Nc1nc(-c2ccncc2)cs1	0	0%	.	-18%	i
O=C(Nc1cccc2c1CCCC2)c1cc([N+](=O)[O-])ccc1Cl	?	1%	25µM*	-21%	i
N=C1/C(=C/c2coc3ccccc3c2=O)C(=O)N=C2SC(c3ccco3)=NN12	1	12%	-10%	178%	i
N#CCSc1nccc(/C=C/c2ccccc2)n1	-92*	-1%	41%	-15%	i
N#CC(C#N)=C1C=CC=CN1/C(=C\c1ccco1)C(=O)c1ccccc1	-98*	-1%	?	-22%	?
O=C(c1ccccc1)c1ccc2ccccc2c1	-9	.	41%	-9%	i
Cc1cc(C(=O)CCl)c(C)n1-c1c(C)n(C)n(-c2ccccc2)c1=O	-99*	2%	11%	-15%	?
C=C1CC2(OC1=O)c1ccccc1CCc1ccccc12	-102*	.	6µM*	?	.
Cc1ccc(NC2=C/C(=N/S(=O)(=O)c3cccs3)c3ccccc3C2=O)cc1C	0	3%	8%	-7%	i
O=c1c2ccccc2nc(/C=C/c2ccc3c(c2)OCO3)n1CCCO	-56*	2%	22%	-13%	i
CCN(CC)CCN(Cc1cc2cc(C)c(C)cc2[nH]c1=O)C(=S)NCc1ccco1	-142*	-1%	-3%	-16%	i
O=[N+]([O-])c1ccccc1CNCCO	13	0%	10%	?	i
COCC1CCCN(Cc2cn(Cc3ccccc3)nc2-c2cc3ccccc3o2)C1 (stereo not given)	-76*	-1%	-31%	-14%	?
S=C(Nc1ccccc1)NC1CCN(Cc2ccccc2)CC1	-27	2%	-7%	-16%	i
COc1cccc(-c2nnc3sc(CN4CCCCC4)cn23)c1	.	.	-7%	1%	?
COC(=O)c1cc(C)[nH]c2c(C)cc3nc4ccccc4c3c12	-98*	1%	-12%	-20%	i
CC(=O)c1cc2c(cc1NC(=O)CN(C)S(=O)(=O)c1cccs1)OCO2	2	-2%	9%	-20%	i
COC(=O)c1c(-c2c(Cl)cccc2Cl)noc1NC(=O)NN1CCOCC1	14	-1%	3%	-20%	?
CN1CCN(C(c2ccc(Br)cc2)c2cc(Cl)c3cccnc3c2O)CC1 (stereo not given)	-106*	-7%	?	?	?
Oc1c(CN2CCCCC2)cc(COCc2ccccc2)c2cccnc12	-105*	-6%	3.2µM*	-6%	?
COCCC(=O)NC1CCCc2c1cnn2-c1cccc(C)c1C (stereo not given)	20	0%	4%	1%	i
CCn1cc(C(=O)OCC(=O)c2ccccc2)c(=O)c2ccc(C)nc21	33	-1%	-13%	0%	i
NC(=O)c1ccsc1NC(=O)c1ccc([N+](=O)[O-])o1	-68*	-2%	1%	-21%	i
Cc1csc(NC(=O)CSc2nc(C(C)C)nc3ccccc23)n1	-96*	-1%	-15%	?	i

High-throughput results (PubChem BioAssay)
